Peg3 promoter = inhibitors of Peg3 promoter; HeLa PEG-Prom luciferase reporter, luminescence, overnight; inhibition, % at 20 µM; 360,000 tested, 1.7% active; AID 588405;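 active means inhibition of at least 50% at 20 µM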
KKLEB tox = CF airway cell cytotoxicity counter-screen. activity change (cytotoxicity), % at 5 µM. AID 602141. KKLEB CF airway cells viability, ATPlite luminescence, overnight; stronger effect = lower value; cells stimulated with P. aeruginosa culture filtrate. 360,000 tested, 0.36% active;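 active means corrected activity change at or below -50% at 5 µM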
TRPM1 prom inh = MITF TRPM1 promoter inhibition in SK-MEL-5 cells. SK-MEL-5 TRPM1 promoter luciferase, 24 h. inhibition, % at 12.5 µM. 330,000 tested, 0.83% active. AID 488899;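 active means mean inhibition across replicates of 60% or more, whatever share of single replicates reaches that level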
CHOP inh = blocks CHOP induction under ER stress; CHO-K1 CHOP-promoter luciferase, tunicamycin-induced, 15-18 h; inhibition, % at 10 µM; 220,000 tested, 3.8% active; AID 2732;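 active means compounds that reduced the stress-induced luciferase reporter signal by more than about 70% of percent inhibition, limit read from the data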;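 further: 0% = tunicamycin plus vehicle and 100% = wells without tunicamycin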
HIF-2a block = blocks HIF-2a reporter activity. 360,000 tested, 0.72% active. 786-0 RCC cells HIF-2a reporter, luciferase luminescence, overnight. inhibition, % at 18.8 µM;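 active means inhibition of the luminescence signal of 40% or more relative to plate controls, in a single-dose primary screen at 18.75 µM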
CF NFkB block = blocks PAF-induced NF-kB reporter in cystic fibrosis cells; KKLEB NF-kB-GFP reporter, GFP fluorescence overnight; inhibition, % at 5 µM; 360,000 tested, 0.86% active;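 active means at least 50% inhibition at 5 µM, scaled per plate between neutral and stimulator controls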;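 further: PAF is a Pseudomonas aeruginosa culture filtrate used as stimulus; plate controls were PAF-stimulated DMSO wells for no effect and unstimulated DMSO wells for full effect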
An asterisk follows results filed as active; . = no result shown; ! = not confirmed by another sample. This is a sample that favours compounds with a hit; in the whole collection about 4.3% have one here.

SMILES	Peg3 promoter	KKLEB tox	TRPM1 prom inh	CHOP inh	HIF-2a block	CF NFkB block
CCOC(=O)C1(Cc2ccccc2)CCCN(C(=O)COc2ccccc2OC)C1 (configuration not stated)	-371	7	.	.	-239	-11
CC(C)C(=O)NC(c1cccs1)c1cc([N+](=O)[O-])c2cccnc2c1O (configuration not stated)	56*	-5	4	39	15	9
Cc1ccc2c(c1)sc1nncn12	-3	16	.	.	1	-2
CC(C)C[C@H]1CNC(=S)N1C[C@H]1CCCN1C[C@H](Cc1ccc(O)cc1)N1C[C@H](Cc2ccccc2)N(CC2CCCCCC2)C1=S	-10	-17	.	.	1	48
O=C(c1ccc2[nH]c(=O)c(=O)[nH]c2c1)N1CCc2ccccc2C1	18	9	5	.	16	2
COc1ccccc1N(CC(=O)N1CCCCC1C)S(=O)(=O)c1ccc(Cl)cc1 (configuration not stated)	1	4	.	.	3	-19
Cc1onc(C(=O)Nc2ccc(OC(F)(F)F)cc2)c1[N+](=O)[O-]	-44	-8	-63	.	-58	-3
O=[N+]([O-])c1cc([N+](=O)[O-])c2n[nH]c(-c3ccccc3)c2c1	2	6	2	72*	8	-35
Cc1ccc2nc(/C(C#N)=C\c3ccc(N4CCCCC4)c([N+](=O)[O-])c3)[nH]c2c1	1	17	3	79*	-72	-27
Cc1ccc(CNC(=O)C(=O)NCC2OCCCN2S(=O)(=O)c2ccc(F)cc2)cc1 (configuration not stated)	9	-8	-7	.	7	0
CCOc1[nH]n(-c2ccccc2)c(=O)c1C=Nc1ccc(C)cc1	-8	-18	-11	77*	2	1
CCOc1ccc(Oc2ccc(C(F)(F)F)cc2N)cc1	-82	-12	-38	78*	-112	19
CNC[C@@H](C)NC[C@@H](Cc1ccccc1)NCCc1ccccc1	-1	-25	-18	.	4	-3
COc1ccc(C(=O)/C=C/c2ccc(O)cc2)c(O)c1CC=C(C)C	1	2	-21	79*	-58	8
CCC(C)Sc1cc(-c2nc3ccccn3c2NC2CCCCC2)ccc1OC (configuration not stated)	95*	-10	-6	.	-81	28
CCOC(=O)c1c(C)oc2c1c1c(c3ccccc32)OCN(Cc2cccnc2)C1	-278	-15	-23	-50	8	13
CCCCC1(Cc2cccc([N+](=O)[O-])c2)C(=O)N(c2ccccc2)N(c2ccccc2)C1=O	52*	-2	7	45	18	-1
COCc1ccc(CN2CCC(n3nccc3NC(=O)CCOc3ccccc3)CC2)o1	17	-8	11	.	9	9
COc1ccc(/C=C2/CCC(CN3CCOCC3)C2=O)cc1 (configuration not stated)	101*	-55*	99*	.	87*	66*
CCOC(=O)c1[nH]cnc1C(=O)N1CCC(C)CC1	4	4	-3	.	3	-24
COc1cc2c(-c3ccccc3O)nc3c(c(C)nn3-c3ccccc3)c2cc1OC	57*	12	1	-6	14	-11
CCN1CCN(Cc2ccc(NC(=O)c3cc(NC(=O)c4cc(C)on4)cc(OC)c3)cc2C(F)(F)F)CC1	57*!	5	50	.	-28	16
O=C1CC(c2ccco2)Cc2nc(Nc3nc(-c4ccccc4)c4ccccc4n3)ncc21 (configuration not stated)	14	-4	-5	93*	4	2
O=C(CCl)NCc1cc(-c2ccc(Cl)cc2)no1	27	-8	22	4	23	-36
CCC1(CC(C)C)SC(N)=NC1=O (configuration not stated)	0	-3	-1	.	9	22
CCCN1C[C@@H](C)[C@@H](OC)CN(C)C(=O)c2ccc(NC(=O)c3cccc(F)c3)cc2OC[C@H]1C	.	.	.	.	-1	.

Screening results from PubChem.
